# Screening data from PubChem BioAssay.
# Shown are actives, neighbours in structure and some others; about 13% of the full set was active somewhere.
# FMDV inh – High Throughput Screening for Foot and Mouth Disease Virus Antivirals; FMDV antiviral cell-based qHTS; Potency, µM (doses to about 57.9 µM), for inactives: at the top dose activity change, negative = inhibition, actives largely listed as inhibitors; 410,000 tested, 1.2% active; AID 1159524, 2015; calls by dose curve; tested in HEK293T cells; also: read-out not given here; potency is read from the fitted curve at half-maximal effect; % is scaled to controls: 0 for no effect and ±100 for the full control effect; nearly all actives have a fitted effect of over 45% in size
# CHX counter – Cycloheximide Counterscreen for Small Molecule Inhibitors of Shiga Toxin | AID 2314, 2010 | max response, % | 300,000 tested, 12% active | cell reporter, cycloheximide protein synthesis inhibition counterscreen; in the data active = max response mostly above about 13%, no sharp cut-off; inactive = mostly below about 14%; also: read at 38.3 µM for the half of the compounds with a filed dose; 0% is about no effect
# MARV entry inh – qHTS for inhibitors of binding or entry into cells for Marburg Virus; Marburg virus pseudotyped entry inhibition, cell reporter; Potency, µM (top dose mostly 37.8 µM), for the others: top-dose activity change, negative = inhibition, most hits filed as inhibitors; 300,000 tested, 1.8% active; calls by dose curve; tested in HEK293 cells; also: potency is read from the fitted curve at half-maximal effect; % is scaled to controls: 0 for no effect and ±100 for the full control effect
# LASV entry inh – qHTS for Inhibitors of binding or entry into cells for Lassa Virus. Lassa virus pseudotype entry inhibition, cell reporter. Potency, µM (highest dose often 37.9 µM), inactives show top-dose activity change, negative = inhibition, most hits filed as inhibitors. 300,000 tested, 1.2% active; calls by dose curve; tested in HEK293 cells; also: potency is read from the fitted curve at half-maximal effect; % is scaled to controls: 0 for no effect and ±100 for the full control effect; nearly all actives have a fitted effect of over 50% in size
# HCV inhibitor – qHTS Assay for Inhibitors of Hepatitis C Virus (HCV); Huh7.5.1 HCVcc-Cre infection, luciferase reporter, 44 h; Potency, µM (series often up to 41.8 µM), without a hit: top-dose activity change, negative = inhibition, usual class: inhibitors; 340,000 tested, 3.4% active; active = well fitted inhibition curve with a large enough effect; inconclusive = small, poorly fitted or top-dose-only effect, or another doubt; inactive = no such curve, though single readings can be large or run the other way; also: potency is read from the fitted curve at half-maximal effect; % is scaled to controls: 0 for no effect and ±100 for the full control effect
#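 Infectious HCVcc-Cre (~0.5 moi) was added to cells just after compound, with cells seeded 4 h earlier at 1,000 per well. Luciferase activity after 44 h culture reported infection; substrate was incubated 15 min at room temperature before reading.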
# Shiga inhibitor – A qHTS for Small Molecule Inhibitors of Shiga Toxin. Vero cells, Shiga toxin protein synthesis inhibition reporter. inhibition, % at 38.7 µM. 290,000 tested, 9.2% active. AID 2315, 2010; in the data active = inhibition mostly above about 28%, no sharp cut-off; inactive = mostly below about 43%; also: 0% is about no effect
# * hit, by the source's call; ? = inconclusive; / = no result given; ! = not active in a repeat; [ ] = dose if it differs, or a comment.
SMILES,FMDV inh,CHX counter,MARV entry inh,LASV entry inh,HCV inhibitor,Shiga inhibitor
Cc1ccc(Cl)cc1N1CCN(C(=O)C2(S(=O)(=O)c3ccc(Cl)cc3)CC2)CC1,?,-4.4,-19.0%,1.2%,14.1µM*,2.9
COc1cccc(C(=O)O/N=C(\N)c2ccc([N+](=O)[O-])cc2)c1,60.1%,32.7*,24.2%,?,12.1%,76.2*
O=C(Nc1ncc(Cc2ccccc2)s1)C1=NCCN1,37.5%,15.5,-13.0%[46.1 µM],-7.5%,3.7%,58.0*
COC(=O)COc1cccc(NC(=O)c2ccc(C)cc2)c1,-2.9%,-1.7,13.0%,-18.2%,15.0%,21.7
CO[C@H]1C=CO[C@@]2(C)Oc3c(C)c(O)c4c(O)c(c5c(nc6cc(C)ccn65)c4c3C2=O)NC(=O)/C(C)=C\C=C[C@H](C)[C@H](O)[C@@H](C)[C@@H](O)[C@@H](C)[C@H](OC(C)=O)[C@@H]1C,-18.3%,/,/,/,/,/
CN1C(C(=O)Nc2cccc(O)c2)=CC(c2ccco2)=NS1(=O)=O,-26.8%,10.4*,?,-6.3%[46.1 µM],-14.5%,7.8
Oc1ccc(Br)cc1C=Nc1ccc2c3c(cccc13)CC2,-8.2%,4.3,?,4.9%,-28.3%,30.3
O=C(Nc1ccc(F)cc1F)C(Cc1ccccc1)N1Cc2ccccc2C1=O (centres undefined),17.8%,/,/,-0.2%[46.1 µM],/,/
Cc1nc(SCC(=O)Nc2nsc(-c3ccc(C(C)(C)C)cc3)n2)c2c3c(sc2n1)CCCC3,-7.5%,/,5.5%[46.1 µM],-0.5%[46.1 µM],/,/
CCCOc1ccc(-c2nc(C#N)c(NCC3CCCO3)o2)cc1 (centres undefined),-4.9%,-1.5,3.3%,-16.2%,?,-5.0
COc1cccc(/C=N/NC(=O)CNC(=O)COc2ccccc2)c1O,8.4%,11.2,/,/,-6.6%,31.7
C/C(CC(=O)Nc1ccc(Cl)c(Cl)c1)=N\NC(=O)Cc1ccccc1,6.4%,-2.3,-18.6%,-9.9%,-0.3%,-15.0
CC1CCN(C(=O)COC(=O)c2ccc3c(c2)OCCO3)CC1,23.0%,/,1.4%,-17.7%,3.5%,/
Cc1ccc(SCC(=O)O/N=C(\N)c2cccnc2)cc1,18.8%,17.4*,-2.6%,12.9%,5.2%,27.2
Cn1c2ccccc2c(=O)c2cc(C#CC3(O)CCCCC3)ccc21,25.1µM*,26.6*,/,/,13.6%,55.9*
COc1ccc(N(C)C(=O)Nc2ccc3nsnc3c2)cc1,0.3%,11.3,?,-28.8%[46.1 µM],?,38.5
O=C1CC(N(O)c2ccccc2)C(=O)N1c1ccc(Cl)c(Cl)c1 (centres undefined),10.6%,10.0*,/,/,6.0%,17.6
Nc1cc2c(cc1[N+](=O)[O-])-c1ccccc1C2=NO,10.0%,/,?,?,?,/
COc1cc(/C=C2\Oc3cc(O)ccc3C2=O)ccc1O,77.2%,50.9*,/,/,-13.9%,70.3*
CCOc1cc(/C=N/NC(=O)c2cccs2)cc([N+](=O)[O-])c1O,4.2%,45.5*,-3.9%[46.1 µM],9.5%,11.8%,49.0*
C[C@@H]1[C@H]2[C@@H]3CC[C@@H](C3)[C@H]2CN[C@H]1c1cn(Cc2ccccc2)c2ccccc12,0.0%,/,/,/,22.4µM*,/
O=C1/C(=C\c2ccc(O)cc2)SC(=S)N1Cc1ccccc1,-20.1%,1.2,?,?,11.7%,18.6
O=C(Nc1ccc(F)cc1)Nc1ccc(N2CCOCC2)c2nonc12,41.4%,17.8*,?,-24.2%,?,37.7
Cc1c(C(O)CN2CCC(C(N)=O)CC2)c2ccccc2n1C (centres undefined),-18.4%,-2.5,-4.2%,17.7%,?,-2.4
COC(=O)C(C)(C)ONC(=O)Nc1ccc(C)cc1,26.1%,21.3*,?,26.0%,8.6%,42.6*
SMILES,FMDV inh,CHX counter,MARV entry inh,LASV entry inh,HCV inhibitor,Shiga inhibitor
O=C(Nc1nnc(C2CC2)s1)C1CCCCC1,46.0%,/,/,/,7.5%,/
O=C(Nc1ccc(Cl)c(S(=O)(=O)N2CCOCC2)c1)c1ccc(OCC2CCCO2)cc1 (centres undefined),7.94µM*,25.2,2.24µM*,?,?,1.9
O=C(Nc1nc(-c2cccs2)cs1)c1ccc(S(=O)(=O)N2CCCC2)cc1,10µM*,-5.6,11.6µM*,20.6µM*,?,2.7
CCCc1nnc(NC(=O)c2cc(=O)c3cc(Cl)ccc3o2)s1,-3.4%,/,?,6.0%[46.1 µM],/,/
O=C(CCC(=O)N1CCSc2ccccc21)Nc1ccc(Cl)cc1,-27.6%,/,/,-15.1%[46.1 µM],/,/
CC(C)(C)c1ccc(O)c(/C=N\O)c1,39.8%,18.4*,10.2%,-6.7%,5.4%,52.6*
Cc1ccsc1CCNC(=O)C1CCC(=O)N(CCc2cccc(F)c2)C1 (centres undefined),75.2%,45.9*,/,/,11.7%,119.9*
O=C(CSC(=S)N1CCCC1)c1cc(Br)cc(Br)c1O,-14.7%,-1.8,?,-36.8%,12.6µM*,1.6
O=S(=O)(Nc1ccc2nc(-c3ccc(Br)o3)[nH]c2c1)c1ccccc1,/,39.9*,/,/,/,64.0
Cc1csc(N(C)C(=O)CSc2nnc(COc3ccccc3C)o2)n1,-24.3%,-2.0,-1.0%,-0.8%,0.1%,-8.8
c1ccc(-c2csc(N3CCN(c4ccccn4)CC3)n2)cc1,-21.9%,30.8*,16.6%,-2.9%,-17.6%,77.8*
O=[N+]([O-])c1ccc2nc(-c3cccnc3)[nH]c2c1,28.8%,21.3*,18.7%,29.3%,-5.4%,59.7
O=C(CNC(=O)/C(=C/c1ccccc1)NC(=O)c1ccc(Br)cc1)OCc1ccccc1,-5.3%,-12.0,-5.0%[46.1 µM],-1.2%[46.1 µM],9.1%,-21.6
Cc1ccc(CNC(=O)c2ccc(N(C)C)cc2)cc1,30.3%,22.7*,/,/,-1.1%,60.5*
Cc1cccc(NC(=S)N/N=C2/CCCCc3ccccc32)c1,-0.4%,-4.5,-16.2%,?,-70.5%,-4.7
CCCNS(=O)(=O)c1ccc(CCC(=O)Nc2cc(Cl)ccc2Oc2ccccc2)cc1,?,-2.0,?,?,10µM*,9.3
CNC(=O)Oc1ccc2c(c1)[C@]1(C)CCN(C)[C@@H]1N2C,0.0%,-2.4,0.282µM*!,-7.4%,1.3%[8.37 µM],-14.4
CCOC(=O)c1cnn2c(C)cc(-c3ccccc3)nc12,40.0%,36.1*,9.1%,6.8%,10µM*,68.2*
COc1ccc(-n2c(SCC(=O)Nc3cc(C)on3)nc3c([nH]c4ccccc43)c2=O)cc1OC,0.0%,11.3,?,-19.0%,/,-10.6
COc1cccc(/C=C/C(=O)OC(C)C(=O)Nc2c(C)n(C)n(-c3ccccc3)c2=O)c1 (centres undefined),3.0%,1.5,0.3%[46.1 µM],-13.9%,-6.9%,-25.4
CC(NC(=O)CCNC(=O)N1CCn2c1nc1ccccc12)c1ccccc1 (centres undefined),-19.6%,-2.1,/,/,18.8%,24.7
CCOC(=O)[C@]12Cc3cc(OC)ccc3[C@H]1N(Cc1ccccc1)C(=O)c1ccccc12,0.0%,/,/,/,?,/
CC(C)(C)c1ccc(-c2noc(CCC(=O)N3CCOCC3)n2)cc1,-30.9%,26.1*,?,?,-20.0%,38.5
COc1ccc(CNC(=O)CC(C)c2ccccc2)cc1 (centres undefined),14.3%,1.1,/,/,-1.5%,-4.1
COc1ccc(C2=NS(=O)(=O)N(C)C(C(=O)Nc3ccc4c(c3)OCO4)=C2)cc1OC,?,20.1*,/,/,12.6µM*,11.3
CCCCOC(=O)c1ccc(NC(=S)NC(=O)c2ccco2)cc1,-9.1%,6.0,?,15.8µM*,25.7%,4.8
